Consider 8 compounds from the supplement of paper PMC7411054.

Counter-ions that a name gives are not always drawn. A value given as a limit tells only on which side of the number the result lay.

What all share (conditions): treatment time: 24 h
Assay [1] has as its system WPMY1-GM130-SQSTM1. The assay is described as follows: lowest phenotypically active concentration; higher = less potent. In a few lines: (§1)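 Cells from fifteen gene-edited reporter lines (A549, HepG2 and WPMY1) were treated for 24 h at 0.3, 1, 3 or 9 µM and imaged live, four wells per condition. Features were normalised per well to solvent control wells. A condition deviated if ≥3 of 4 wells passed the 95th percentile of control Euclidean distances and was reproducible if its median replicate Pearson correlation beat the 95th percentile of non-replicates; phenotypic activity needed both.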

The next assay deals with A549-ACTB-RAB5A. As to the kind of experiment: phenotypically active (imaging signature differs from DMSO and reproducible) at any of 0.3-9 uM (binary (1 = active, 0 = inactive)); higher = active. In a few lines:
as §1

The next assay relates to A549-CANX-COX4. Described as above. In short, it runs like this:
as §1

A further assay has as its system A549-GM130-SQSTM1. The assay is described as above. In a few lines:
as §1

The subject of the next assay is A549-TP53BP1-CLTA. The description is as above. In short, it runs like this: as §1
The subject of another assay is A549-TUBA1B-RELA. The description is as above. In short, it runs like this: as §1
The next assay relates to HepG2-ACTB-RAB5A. The assay is described as above. In short, it runs like this:
as §1

Another assay deals with HepG2-CANX-COX4. The assay is described as above. In a few lines: as §1
The next assay deals with HepG2-GM130-SQSTM1. The description is as above. In a few lines: as §1
The next assay concerns HepG2-TP53BP1-CLTA. The assay is described as above. In short, it runs like this: as §1
For another assay, the system named is HepG2-TUBA1B-RELA. The description is as above. In a few lines:
as §1

The subject of a further assay is WPMY1-ACTB-RAB5A. Described as above. In short, it runs like this: as §1
For assay [2], the system named is WPMY1-CANX-COX4. Described as above. In a few lines: as §1
Assay [3] relates to WPMY1-GM130-SQSTM1. The assay is described as above. In a few lines:
as §1

The next assay has as its system WPMY1-TP53BP1-CLTA. The description is as above. In a few lines: as §1
Another assay concerns WPMY1-TUBA1B-RELA. The description is as above. In short, it runs like this: as §1
Assay [4] concerns WPMY1-CANX-COX4. As to the kind of experiment: lowest phenotypically active concentration; higher = less potent. In a few lines:
as §1

In the case of `O=C1CCc2ccc(OCCCCN3CCN(c4cccc(Cl)c4Cl)CC3)cc2N1` [aripiprazole], the “lowest phenotypically active concentration” value in the assay with WPMY1-GM130-SQSTM1 [1] is at most 0.3 µM. For the same compound, the phenotypically active in the assay on A549-ACTB-RAB5A, in the assay on A549-CANX-COX4, with A549-GM130-SQSTM1, with A549-TP53BP1-CLTA, in the assay with A549-TUBA1B-RELA and in the assay on HepG2-ACTB-RAB5A was 0 (inactive) throughout. Also, the phenotypically active in the assay on HepG2-CANX-COX4, in the assay with HepG2-GM130-SQSTM1, with HepG2-TP53BP1-CLTA, in the assay with HepG2-TUBA1B-RELA, with WPMY1-ACTB-RAB5A and with WPMY1-CANX-COX4 [2] was 0 (inactive) in each case. Moreover, the phenotypically active was 1 (active) with WPMY1-GM130-SQSTM1 [3], 0 (inactive) in the assay with WPMY1-TP53BP1-CLTA and 0 (inactive) with WPMY1-TUBA1B-RELA.

Regarding `COC(=O)C1=C(C)NC(C)=C(C(=O)OC)C1c1ccccc1[N+](=O)[O-]` [nifedipine], the “lowest phenotypically active concentration” value with WPMY1-GM130-SQSTM1 [1] was found to be 9 µM. Moreover, the phenotypically active in the assay with A549-ACTB-RAB5A, in the assay on A549-CANX-COX4, with A549-GM130-SQSTM1, in the assay on A549-TP53BP1-CLTA, in the assay on A549-TUBA1B-RELA and in the assay with HepG2-ACTB-RAB5A was 0 (inactive) throughout. Besides, the phenotypically active in the assay with HepG2-CANX-COX4, in the assay on HepG2-GM130-SQSTM1, with HepG2-TP53BP1-CLTA, with HepG2-TUBA1B-RELA, with WPMY1-ACTB-RAB5A and in the assay with WPMY1-CANX-COX4 [2] was 0 (inactive) throughout. In addition, the phenotypically active with WPMY1-GM130-SQSTM1 [3] was 1 (active); in the assay with WPMY1-TP53BP1-CLTA, 0 (inactive); with WPMY1-TUBA1B-RELA, 0 (inactive).

Consider `CNC(=C[N+](=O)[O-])NCCSCc1ccc(CN(C)C)o1` [ranitidine], for which the phenotypically active in the assay with A549-ACTB-RAB5A, in the assay with A549-CANX-COX4, with A549-GM130-SQSTM1, in the assay with A549-TP53BP1-CLTA, in the assay with A549-TUBA1B-RELA and with HepG2-ACTB-RAB5A was 0 (inactive) each time. Besides, the phenotypically active in the assay on HepG2-CANX-COX4 is 0 (inactive); in the assay with HepG2-GM130-SQSTM1, 1 (active); with HepG2-TP53BP1-CLTA, 0 (inactive); with HepG2-TUBA1B-RELA, 0 (inactive); in the assay on WPMY1-ACTB-RAB5A, 0 (inactive); in the assay with WPMY1-CANX-COX4 [2], 0 (inactive). The phenotypically active in the assay on WPMY1-GM130-SQSTM1 [3], with WPMY1-TP53BP1-CLTA and with WPMY1-TUBA1B-RELA was 0 (inactive) in each case.

As for `COC(=O)[C@H]1[C@H]2C[C@H]3c4[nH]c5ccccc5c4CCN3C[C@H]2CC[C@@H]1O` [Rauwolscine hydrochloride], in the assay with WPMY1-GM130-SQSTM1 [1], the “lowest phenotypically active concentration” value is 3 µM. Besides, the phenotypically active with A549-ACTB-RAB5A, with A549-CANX-COX4, with A549-GM130-SQSTM1, with A549-TP53BP1-CLTA, in the assay with A549-TUBA1B-RELA and with HepG2-ACTB-RAB5A was 0 (inactive) each time. The phenotypically active in the assay with HepG2-CANX-COX4, in the assay on HepG2-GM130-SQSTM1, in the assay with HepG2-TP53BP1-CLTA, in the assay on HepG2-TUBA1B-RELA, in the assay on WPMY1-ACTB-RAB5A and in the assay with WPMY1-CANX-COX4 [2] was 0 (inactive) each time. Also, the phenotypically active in the assay on WPMY1-GM130-SQSTM1 [3] is 1 (active); in the assay on WPMY1-TP53BP1-CLTA, 0 (inactive); in the assay on WPMY1-TUBA1B-RELA it was 0 (inactive).

On to `O=[N+]([O-])c1cc(Cl)ccc1S(=O)(=O)c1ccccc1`, for which the “lowest phenotypically active concentration” value in the assay on WPMY1-GM130-SQSTM1 [1] is 9 µM. Moreover, the phenotypically active with A549-ACTB-RAB5A, with A549-CANX-COX4, in the assay on A549-GM130-SQSTM1, in the assay with A549-TP53BP1-CLTA, in the assay on A549-TUBA1B-RELA and in the assay on HepG2-ACTB-RAB5A was 0 (inactive) throughout. Further, the phenotypically active with HepG2-CANX-COX4 is 0 (inactive); in the assay on HepG2-GM130-SQSTM1 it was 1 (active); in the assay on HepG2-TP53BP1-CLTA, 0 (inactive); in the assay on HepG2-TUBA1B-RELA it was 0 (inactive); with WPMY1-ACTB-RAB5A, 0 (inactive); in the assay on WPMY1-CANX-COX4 [2], 0 (inactive). Also, the phenotypically active was 1 (active) in the assay with WPMY1-GM130-SQSTM1 [3], 0 (inactive) with WPMY1-TP53BP1-CLTA and 0 (inactive) in the assay with WPMY1-TUBA1B-RELA.

With `CC1(C)CC(=O)c2c(S(C)(=O)=O)sc(Cl)c2C1`, in the assay on WPMY1-GM130-SQSTM1 [1], the “lowest phenotypically active concentration” value worked out at 3 µM. For the same compound, the phenotypically active in the assay with A549-ACTB-RAB5A, in the assay on A549-CANX-COX4, in the assay on A549-GM130-SQSTM1, in the assay with A549-TP53BP1-CLTA, in the assay on A549-TUBA1B-RELA and in the assay with HepG2-ACTB-RAB5A was 0 (inactive) throughout. Moreover, the phenotypically active in the assay on HepG2-CANX-COX4 is 0 (inactive); in the assay with HepG2-GM130-SQSTM1, 1 (active); in the assay with HepG2-TP53BP1-CLTA, 0 (inactive); with HepG2-TUBA1B-RELA, 0 (inactive); with WPMY1-ACTB-RAB5A it was 0 (inactive); in the assay on WPMY1-CANX-COX4 [2] it was 0 (inactive). In addition, the phenotypically active with WPMY1-GM130-SQSTM1 [3] is 1 (active); with WPMY1-TP53BP1-CLTA, 0 (inactive); in the assay with WPMY1-TUBA1B-RELA it was 0 (inactive).

As for `CCN1C(=O)NC(c2ccccc2)C1=O` (stereo unspecified) [ethotoin], in the assay on WPMY1-CANX-COX4 [4], the “lowest phenotypically active concentration” value came to 3 µM. In addition, the phenotypically active in the assay with A549-ACTB-RAB5A, with A549-CANX-COX4, in the assay with A549-GM130-SQSTM1, in the assay with A549-TP53BP1-CLTA, in the assay with A549-TUBA1B-RELA and with HepG2-ACTB-RAB5A was 0 (inactive) in each case. The phenotypically active with HepG2-CANX-COX4 is 0 (inactive); with HepG2-GM130-SQSTM1, 0 (inactive); in the assay with HepG2-TP53BP1-CLTA, 0 (inactive); in the assay with HepG2-TUBA1B-RELA, 0 (inactive); with WPMY1-ACTB-RAB5A, 1 (active); with WPMY1-CANX-COX4 [2], 1 (active). Further, the phenotypically active in the assay on WPMY1-GM130-SQSTM1 [3], in the assay on WPMY1-TP53BP1-CLTA and with WPMY1-TUBA1B-RELA was 0 (inactive) in each case.

For the compound `O=C(Nc1ccccc1)N1CCC(Cc2cnc3ccccc3c2)CC1`, the phenotypically active with A549-ACTB-RAB5A, in the assay with A549-CANX-COX4, with A549-GM130-SQSTM1, in the assay on A549-TP53BP1-CLTA, in the assay on A549-TUBA1B-RELA and in the assay with HepG2-ACTB-RAB5A was 0 (inactive) in each case. The phenotypically active in the assay on HepG2-CANX-COX4 is 0 (inactive); in the assay with HepG2-GM130-SQSTM1, 0 (inactive); in the assay on HepG2-TP53BP1-CLTA, 1 (active); with HepG2-TUBA1B-RELA it was 1 (active); with WPMY1-ACTB-RAB5A, 0 (inactive); with WPMY1-CANX-COX4 [2], 0 (inactive). In addition, the phenotypically active in the assay on WPMY1-GM130-SQSTM1 [3], in the assay with WPMY1-TP53BP1-CLTA and in the assay on WPMY1-TUBA1B-RELA was 0 (inactive) throughout.
